From ChEMBL document CHEMBL4513216, “Probing the Open Global Health Chemical Diversity Library for Multistage-Active Starting Points for Next-Generation Antimalarials” (ACS Infect Dis, 2020)
About 2,700 (4%) of roughly 68,000 compounds showed an effect of 50% or more. This excerpt belongs to a sample that is enriched for strong results.

The compounds below were run on Plasmodium berghei (assay: Screen against P. berghei liver stage (PbLuc), transformed with Luciferase, at 2uM). Conditions: tested at 2 uM.
Type: functional, HepG2

SMILES | INHIBITION
Cc1nc(C)n(C2CCCN(C(=O)c3ncoc3C(C)C)C2)n1 (stereo unspecified) | -12.27%
Cc1ccn2ncc(C(=O)N3CCCC(c4noc(C)n4)C3)c2n1 (stereo unspecified) | 50.52%
O=C(Nc1ccc2c(c1)OCO2)N1CCN(CCc2ccccc2)CC1 | 20.76%
CC(C)c1cc(C2CCCN2C(=O)CN2C(=O)OC(C)(C)C2=O)no1 (stereo unspecified) | 64.74%
c1ccc2oc(N3CCCC4(CCOC4)C3)nc2c1 (stereo unspecified) | -14.46%
CN1CCN(CC(NCc2ccc(F)c(F)c2)c2ccccc2)CC1 (stereo unspecified) | 12.57%
c1cc(CCN2CCN(c3ccc4nncn4n3)CC2)ccn1 | -1.88%
CCn1nc(C)c(-c2cncn2Cc2ccccc2CN(C)C)c1C | 17.29%
CS(=O)(=O)NCCNCc1ccc(Br)s1 | 21.24%
Cn1c(C2CC2)nc2c1CCN(CCOc1cccc(F)c1)C2 | -9.49%
Cc1cc(C[S+]([O-])CC(=O)NCc2ccccc2)no1 (stereo unspecified) | -15.28%
COCCn1cnc(-c2nc(C(=O)N3CCOCC3)c3ccccn23)c1 | 11.37%
NC(=O)C1CN(C(=O)C2(c3ccc(F)cc3F)CCCC2)CCO1 (stereo unspecified) | 56.49%
Cc1cnn(CCNCC(O)COc2ccc(Cl)cc2Cl)c1 (stereo unspecified) | 23.94%
CC(C)c1noc(CCC(=O)N2CCN(C)CC2c2ccccc2)n1 (stereo unspecified) | 57.59%
CCOc1ccccc1C(CC(=O)Nc1nc(C)cs1)NC(C)=O (stereo unspecified) | 67.59%

SMILES | INHIBITION
CC(C)(CNC1CCCN(Cc2ccccc2F)C1)CN1CCOCC1 (stereo unspecified) | 18.22%
COc1ccc(C[C@H]2CN(C(=O)c3ncccn3)CC[C@@H]2OC)cc1 | 33.74%
CCC(C)c1cc(C(=O)N(CC(=O)NC)c2cccc(F)c2)on1 (stereo unspecified) | -7.58%
O=C1N(Cc2ccccn2)C[C@H]2CN(S(=O)(=O)c3ccccc3)CCN12 | 50.72%
COC(=O)c1ccc(NC(C)c2ccc3c(c2)CCC(=O)N3)nn1 (stereo unspecified) | 34.22%
CCN1CCN(c2ccc(CNC(=O)c3cc(C)on3)cn2)CC1 | 23.24%
CCC[C@@H]1CN(Cc2cnc(-c3cccs3)nc2)C[C@H]1C(=O)O | -9.03%
C=C(C)COc1cccc(C(=O)N(CC)Cc2nc(COC)no2)c1 | -18.57%
OC1(CN2CCCC(Cn3cncn3)C2)CCCCC1 (stereo unspecified) | 19.9%
COC(=O)CNC(=O)C12CCC(=O)N1c1cc(Cl)ccc1S2 (stereo unspecified) | 48.21%
Cc1cc(C)nc(N2CCC(CNC(=O)c3ccccn3)CC2)n1 | 27.39%
COc1c(CNCCC(=O)NC2CCCCC2)c(C(C)C)nn1C | 64.16%
COc1ccccc1OC1CCN(C(=O)CCCn2ccnc2)CC1 | 29.9%
CN1C(=O)CCCC12CCCN(C(=O)c1cc(F)cc(F)c1)C2 (stereo unspecified) | 12.83%
NC1CCCCN(Cc2ccccc2CS(=O)(=O)c2ccccc2)C1 (stereo unspecified) | 21.97%
